Bioassay records (PubChem BioAssay)
This is one part of a sample in which hits are shown more often than they occur.
ARNT-TACC3 inh – ARNT/TACC3 interaction disruption. Q9Y6A5. AlphaScreen His-ARNT PAS-B/GST-TACC3 binding, luminescence; TACC3 fragment carries E629A point mutation. inhibition, % at 9.99 µM. 390,000 tested, 0.66% active. AID 623870;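 active = mean inhibition of replicates at least 50% and at least half of replicates each reaching 50%; inconclusive = half or more replicates reach 50% but mean below 50%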;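 note: 0% = complete ARNT plus TACC3 wells and 100% = ARNT alone without TACC3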
ERp5 inh – inhibitors of human ERp5. AID 651711. ERp5 insulin aggregation, absorbance 650 nm, 90 min. Q15084. 350,000 tested, 0.05% active. inhibition, % at 9.99 µM;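 active = mean replicate inhibition above about 25%, with every replicate also reaching it, limit read from the data, passing the limit was not always enough; inconclusive = only one of those two criteria met; inactive = neither criterion met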
ALR H2O2 inh – inhibitors of human sulfhydryl oxidase ALR | P55789 | purified ALR, DTT oxidation, H2O2 HRP-luminol luminescence | inhibition, % (concentration not given with the values) | 290,000 tested, 3.8% active;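 active = mean replicate inhibition above about 79%, with every replicate also reaching it, limit read from the data; inconclusive = only one of the two criteria met; inactive = mean below limit and not every replicate reaching it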
PDI inh – blocks human protein disulfide isomerase activity. P07237. PDI insulin aggregation turbidity, A650, 90 min. inhibition, % at 10 µM. 350,000 tested, 0.052% active. AID 588391;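 active = mean inhibition across replicates of 30% or more, whatever share of single replicates reach that level; inconclusive = mean inhibition below 30% while every single replicate reaches 30%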
Target sequence (P07237 whole entry, looked up): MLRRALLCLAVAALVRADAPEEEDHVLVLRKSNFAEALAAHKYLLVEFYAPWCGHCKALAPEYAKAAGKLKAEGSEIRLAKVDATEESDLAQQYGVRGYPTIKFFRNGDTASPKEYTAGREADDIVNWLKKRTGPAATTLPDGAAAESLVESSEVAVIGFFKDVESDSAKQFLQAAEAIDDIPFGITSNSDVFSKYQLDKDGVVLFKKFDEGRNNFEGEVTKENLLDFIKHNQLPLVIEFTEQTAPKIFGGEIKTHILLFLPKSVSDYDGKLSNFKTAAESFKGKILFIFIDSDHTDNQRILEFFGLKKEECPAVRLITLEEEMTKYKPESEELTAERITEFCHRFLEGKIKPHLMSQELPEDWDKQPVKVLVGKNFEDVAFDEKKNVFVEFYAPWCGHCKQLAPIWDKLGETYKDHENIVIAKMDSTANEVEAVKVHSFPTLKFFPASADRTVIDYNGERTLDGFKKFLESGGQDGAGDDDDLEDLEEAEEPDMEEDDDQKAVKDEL
PglD DTNB – PglD (C. jejuni) enzyme inhibition; purified PglD enzyme, DTNB colorimetric CoA detection; inhibition, % at 12.5 µM; 360,000 tested, 0.098% active; AID 602405; in the data active = inhibition above about 16%, passing the limit was not always enough; inconclusive = no clear call, values can overlap the other calls
CendR NRP1 mod – NRP-1/CendR interaction modulation; O14786; FAM-RPARPAR peptide binding to NRP-1, fluorescence polarization; inhibition, % at 25 µM; 360,000 tested, 0.85% active; AID 602438;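 active = inhibition or corrected inhibition above about 18%, plus a signal ratio from 0.5 to 1.5, limit read from the data, passing the limit was not always enough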
The depositor's hits bear a star; u = inconclusive; x = not tested or not shown; ! = a repeat was not active.

SMILES | ARNT-TACC3 inh | ERp5 inh | ALR H2O2 inh | PDI inh | PglD DTNB | CendR NRP1 mod
COc1cc(OC)cc(C(=O)NNC(=S)NC(=O)c2cccnc2)c1 | 8 | 1 | 98* | -3 | -1 | -6
C[C@@H]1CCCCO[C@H](CN(C)S(=O)(=O)c2cccs2)[C@@H](C)CN([C@H](C)CO)C(=O)c2cc(NS(C)(=O)=O)ccc2O1 | -4 | -14 | x | x | 1 | x
Cc1cccc(Nc2c(-c3ccc(O)cc3)nc3ncccn23)c1 | 3 | 2 | 23 | -2 | x | 1
COc1cccc(/C=N/NC(=O)CNC(=O)c2ccc3c(c2)OCCO3)c1O | 13 | x | 94* | u | -6 | 2
N#CC12C(N)=NC3(OCCO3)C1(C#N)C1=C(CCC1)NC2c1ccccc1 (centres undefined) | 10 | x | -25 | 8 | x | 7
COCC(=O)N1C[C@@H](C)[C@H](OC)CN(C)C(=O)c2ccc(NC(=O)c3cc(C)on3)cc2OC[C@H]1C | 2 | 0 | x | x | 0 | x
CC(=O)NNc1nc(-c2ccc(NC(C)=O)cc2)cs1 | 6 | -5 | 99* | -6 | x | -17
Cc1ccccc1-c1ccccc1[C@H]1[C@@H](CO)N(C(=O)c2ccccc2)[C@H]1C#N | x | 3 | x | x | x | x
Cc1cc(N2CCCC2)ccc1NC(=O)CN1C(=O)NC2(CCCCC2)C1=O | 1 | -13 | 93* | 4 | 4 | 0
Nc1ccccc1O | x | x | -40 | x | 0 | -3
CO[C@@H]1CN(C)C(=O)c2ccc(NC(=O)C3CCCC3)cc2OC[C@@H](C)N(CCC(F)(F)F)C[C@H]1C | -6 | -3 | x | x | 3 | x
O=C(NC1CCCC1)N1CC2(C1)[C@H](c1ccccc1)[C@@H](CO)N2CC1CCOCC1 | x | 0 | x | x | x | x
C[C@@H]1CCCCO[C@@H](CN(C)C(=O)CCC(F)(F)F)[C@@H](C)CN([C@H](C)CO)C(=O)c2cc(NC(=O)c3ccncc3)ccc2O1 | -4 | x | x | x | 2 | x
CC(=O)Nc1cccc(NC(=O)CSc2ncc(C(=O)Nc3ccccc3)c(=O)n2C)c1 | 0 | 6 | x | -13 | x | -4
N/C(=N\OC(=O)Cc1ccc([N+](=O)[O-])cc1)c1cccc(Br)c1 | 2 | 6 | 99* | -3 | x | -2
CC(=O)Nc1ccc(SCC(=O)Nc2ccc3c(c2)OCCO3)cc1 | -2 | 0 | 98* | -2 | 0 | 15
CCOC(=O)c1sc(NC(=O)CSC(=S)N2CCN(C)CC2)nc1C | 7 | x | 99* | 0 | -2 | 7
O=C(O)c1ccc(N/N=C/c2cn(Cc3ccccc3F)c3ccccc23)cc1 | 0 | 0 | 98* | -4 | 3 | 0
CSc1ccc(-c2nc(CSCC(=O)NCCCN3CCCC3=O)c(C)o2)cc1 | x | -2 | 95* | 9 | -1 | 4
CC(C)(C=O)Cc1cc(C(C)(C)C)c(O)c(C(C)(C)C)c1 | -7 | 5 | -7 | 2 | -4 | -2
CN(C)/C=C1\NC(=S)N(c2ccccc2)C1=O | -9 | -23 | 55 | 10 | x | 25*
O=C(C[C@H]1CC[C@H]2[C@@H](COC[C@H](O)CN2C(=O)Nc2ccc(Cl)c(Cl)c2)O1)NCc1ccc(F)cc1 | 5 | 0 | x | x | -1 | x
CNc1nc2c3ccccc3n(C(C)=O)c2s1 | 1 | x | x | -3 | -3 | 2
CCO[C@@H]1OC(C(=O)NCc2ccccc2)=C[C@H](c2ccccc2)[C@H]1CCCO | 3 | 4 | -5 | -8 | -1 | 8
COc1ccc(N2CCN(C(=O)c3ccc(C)cc3)CC2)c([N+](=O)[O-])c1 | 9 | x | -2 | -3 | x | 19
SMILES | ARNT-TACC3 inh | ERp5 inh | ALR H2O2 inh | PDI inh | PglD DTNB | CendR NRP1 mod
COc1ccc(N2CCN(CC(O)COc3ccc4c(c3)CCC4)CC2)cc1 (centres undefined) | 6 | x | 97* | 12 | -5 | -4
C[C@@H]1CN([C@H](C)CO)C(=O)Cc2cc(NC(=O)Nc3ccc(F)cc3)ccc2O[C@@H]1CN(C)S(=O)(=O)c1ccc(F)cc1 | -6 | -2 | x | x | -1 | x
O=C(CC12CC3CC(CC(C3)C1)C2)N/N=C/c1ccncc1 | 0 | x | x | -4 | x | 18*
N#CCCN(C(=O)CSc1ccc2c(c1)OCCO2)c1ccc(F)cc1 | -4 | x | 98* | 2 | 2 | -7
Cc1ccc(O)c(Sc2cc(C)ccc2O)c1 | 6 | x | 99* | -10 | -3 | -12
C[C@@H]1CN([C@@H](C)CO)C(=O)Cc2cc(NC(=O)Nc3ccc(C(F)(F)F)cc3)ccc2O[C@@H]1CN(C)Cc1ccc(-c2ccccc2)cc1 | 6 | -4 | x | x | -1 | x
Cc1ccc(NC(=O)CCNC(=O)c2ccc([N+](=O)[O-])cc2)cc1S(=O)(=O)N(C)C | -3 | -4 | 0 | 7 | x | 39*
Cc1ccc(CCNC(=O)C2CCCN(S(=O)(=O)c3cnc[nH]3)C2)cc1 (centres undefined) | -8 | 3 | 49 | 8 | -4 | -14
CN(C)CCCn1c(=S)[nH]c2sc3c(c2c1=O)CCCC3 | 8 | -4 | 99* | -13 | -6 | -3
Cc1ccc(F)c([C@H]2[C@@H]3C=CCC[C@@]3(C)C(=O)N2Cc2ccccc2)c1 | 0 | -2 | -5 | 0 | -2 | 28*
COc1ccc(C)cc1S(=O)(=O)Nc1cc2c3c(c1)C(C)C(=O)N3CCC2 (centres undefined) | -2 | -3 | -5 | 0 | 0 | 23*
COCC#Cc1ccc2c(c1)O[C@@H](CN(C)Cc1ccc(F)cc1)[C@@H](C)CN([C@H](C)CO)S2(=O)=O | 0 | -1 | x | x | -2 | x
C[C@@H]1CN([C@H](C)CO)C(=O)c2cc(C#CCN(C)C)cnc2O[C@@H]1CN(C)Cc1cccc(C(=O)O)c1 | x | x | x | x | -4 | x
CN=c1scc(C)n1/N=C/c1ccc(O)c(O)c1O | 33 | x | 100* | 0 | -2 | 6
COc1ccc2c3c(n(C)c2c1)[C@@H](CO)N(CC1CCCC1)CC31CCN(C(=O)Nc2ccccc2)CC1 | x | -3 | x | x | x | x
Cc1[nH]c2ccccc2c1/C=N/NC(=O)CNC(=O)c1ccco1 | 14 | 0 | 95* | -3 | -3 | 10
C[C@@H]1CN([C@H](C)CO)C(=O)c2cc(NC(=O)CCN3CCOCC3)ccc2O[C@@H]1CN(C)Cc1ccc2c(c1)OCO2 | -3 | 2 | x | x | -1 | x
Cc1cnc(NC(=O)CSC(=S)N2CCOCC2)s1 | -8 | -8 | 97* | 3 | x | -2
O=C(NCc1ccccc1)[C@@H]1[C@@H](CO)[C@@H]2Cn3c(cccc3=O)[C@H]1N2C(=O)CC1CC1 | -10 | 5 | x | x | -4 | x
COc1cc(/C=C2\SC(=S)N(NC(C)=O)C2=O)ccc1OC(=O)c1ccco1 | -1 | -13 | 98* | 5 | x | -45
COc1ccc(S(=O)(=O)Nc2ccc3c(c2)[C@@H]2C[C@@H](CC(=O)O)O[C@@H](CO)[C@@H]2O3)cc1 | -2 | -9 | x | x | -1 | x
COc1ccc(NS(=O)(=O)c2cc3c(cc2C)N(C)CCO3)c(OC)c1 | 6 | 4 | 23 | x | 2 | -3
